Compounds without any hit were thinned out: in the full panel of roughly 83,000, 20% have a hit.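 Cells were grown in 96-well plates and exposed to the test compound at a single concentration for 48 hours; results are reported as percent growth, with values below 10 considered active.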 Activity calls are given as the source filed them.
What was measured:
Assay in all cases: NCI-60 one-dose screen, 48 h (100 = growth as untreated, 0 = no growth, -100 = all killed)
Details in all cases: 10 µM unless noted
[1] = system: NCI-H23 lung
[2] = system: NCI-H226 lung
[3] = system: NCI-H322M lung
[4] = system: HOP-62 NSCLC
[5] = system: NCI-H460 lung
[6] = system: HOP-92 NSCLC
[7] = system: NCI-H522 lung
[8] = system: A549/ATCC NSCLC
[9] = system: 786-0 renal
[10] = system: COLO 205 colon

Measured: growth

COc1cc2nc(-c3ccc(Cl)cc3)cc(OCCCN3CCC(O)CC3)c2cc1OC
active: [2] 3.82%
inactive: [1] 76.1% | [3] 58.3% | [4] 63.2% | [5] 23.8% | [6] 38.1% | [7] 33.4% | [8] 34.9% | [9] 75.2% | [10] 23.8%

CN1CCN(c2ccc(NC3=C(Cl)C(=O)c4ncccc4C3=O)cc2C(F)(F)F)CC1
inactive: [1] 58.7% | [2] 102% | [3] 98% | [4] 114% | [5] 101% | [8] 104% | [9] 82.6%
active: [6] -76.4% | [7] -49.8% | [10] -16.7%

CCCCC[n+]1ccc(SCC(=O)N(C)c2ccc(Oc3ccccc3)cc2)c2ccccc21
inactive: [1] 90.3% | [2] 106% | [3] 107% | [4] 115% | [5] 107% | [6] 99.9% | [7] 63.3% | [8] 96.2% | [9] 102% | [10] 20.9%

Cn1cc(CC2CC(=O)N(c3ccccc3)C2=O)sc1=NC(=O)c1ccccc1 (stereo not given)
inactive: [1] 95.8% | [2] 97.5% | [3] 92.5% | [4] 92.9% | [5] 106% | [6] 85.1% | [7] 92.8% | [8] 101% | [9] 94.4% | [10] 111%

CC(=O)c1cc2c(N)c(C(=O)Nc3cccc4ccncc34)sc2nc1C
inactive: [1] 102% | [2] 104% | [3] 105% | [4] 91.8% | [5] 104% | [6] 75.2% | [7] 96% | [8] 97.9% | [9] 98.5% | [10] 102%

CCNc1nc2cc(Nc3ccnc4cc(Cl)ccc34)ccc2o1
inactive: [1] 66.9% | [2] 79.6% | [3] 92.9% | [4] 75% | [5] 58% | [6] 56.8% | [7] 61.9% | [8] 67.7% | [9] 81.7% | [10] 72.2%

CC(=O)Oc1ccc(/C=N/NC(N)=S)nc1
inactive: [1] 37.8% | [2] 32.1% | [3] 92.8% | [4] 74.5% | [5] 96.4% | [6] 63.9% | [7] 74.5% | [8] 98.2% | [9] 53.3% | [10] 92.7%

CN1C(N2CCN(S(=O)(=O)c3ccccc3)CC2)=NS(=O)(=O)c2ccccc21
inactive: [1] 98.2% | [2] 112% | [3] 82.6% | [4] 89% | [5] 103% | [6] 86.8% | [7] 80.2% | [8] 69.7% | [9] 99.5% | [10] 109%

O=C(CCN1CCCC1)Nc1ccc2c(NCc3ccccc3)c3ccccc3nc2c1
active: [1] -29.8% | [2] -2.39% | [3] -0.926% | [4] -3.52% | [5] -34.4% | [6] -9.2% | [7] -28.2% | [8] -19.7% | [9] 5.35% | [10] -41.6%

N#Cc1c(NC(=O)NCc2ccccc2)sc2c1CCCCC2
active: [5] 0.445% | [10] 2.15%
inactive: [1] 37.5% | [2] 22.5% | [3] 44.9% | [4] 34.2% | [6] 44.8% | [7] 12.1% | [8] 25.5% | [9] 26.3%

CNC(=O)c1cccc(Cn2nc(C)c(NC(=O)c3ccc(COc4ccc(C(F)(F)F)cc4C)cc3)c2C)n1
inactive: [1] 43.5% | [2] 44.4% | [3] 88.9% | [4] 46% | [5] 50.8% | [6] 74.4% | [7] 40% | [8] 39.1% | [9] 61.9% | [10] 37.3%

CCN(Cc1ccccc1)c1ccc(C=O)cc1
active: [2] 2.99%
inactive: [1] 96.3% | [3] 93.9% | [4] 108% | [5] 100% | [6] 81.9% | [7] 100% | [8] 98.1% | [9] 102% | [10] 113%

Cc1ccc(-n2nc3c(c(C#N)c2=O)CC(c2ccccc2[N+](=O)[O-])C([N+](=O)[O-])=C3O)cc1 (stereo not given)
inactive: [1] 93.2% | [2] 92.1% | [3] 88% | [4] 84.6% | [5] 95.4% | [6] 88.5% | [7] 89.4% | [8] 90.1% | [9] 82.7% | [10] 101%

CC(=O)Nc1ccc(-c2ccc3c(c2)NC(=O)/C3=C\c2ccc[nH]2)cc1
inactive: [1] 52.5% | [2] 85.8% | [3] 64.5% | [4] 95.7% | [5] 50.1% | [6] 130% | [7] 59.3% | [8] 92.4% | [9] 99.3% | [10] 139%

Cc1cccc(-c2cn3ccnc3c(-c3ccc4ncn(Cc5ccccc5)c4c3)n2)c1
inactive: [1] 90.9% | [2] 98.8% | [3] 101% | [4] 90.3% | [5] 89.9% | [6] 71.3% | [7] 71.6% | [8] 85.1% | [9] 78.6% | [10] 88.6%

C[C@@H](Nc1ncnc2ccc(-c3cnc(N)nc3)cc12)c1ccc(F)cc1
inactive: [1] 85.9% | [2] 89.1% | [3] 37.8% | [4] 57.7% | [5] 99.2% | [6] 49.6% | [7] 66.3% | [8] 74% | [9] 68.9% | [10] 112%

COc1cc2nc(-c3ccc(Cl)cc3)cc(OCCCN3CCCC3)c2cc1OC
active: [2] -13.5%
inactive: [1] 62.8% | [3] 58.5% | [4] 45.3% | [5] 25.2% | [6] 25% | [7] 38.1% | [8] 41.5% | [9] 67.4% | [10] 21.5%

Source: PubChem BioAssay (NCI)
